The text below walks through data of PubChem BioAssay (NCATS).

Assay [1] is described as follows: Cell Viability - LYMP2-001 (AID 921). Further: series mostly up to about 92 µM; nearly all actives have a fitted effect of over 70% in size. The method, boiled down: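 Cellular ATP loss read by luciferase luminescence after 24 h compound exposure at 37 C in complete medium. LYMP2-001 lymphoblastoid cells, 2500/well; qHTS concentration-response data fitted with Hill equation for AC50.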
Assay [2] can be described thus: MultiTox-Fluor Cytotoxicity Assay - LYMP1-001 - Dead Cells (AID 946). The method, boiled down: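 LYMP1-001 lymphoblastoid cells (2500/well) treated 16 h at 37 C. Dead-cell protease cleavage of bis-AAF-R110 read at Ex/Em 485/520. Normalized to DMSO and 15 uM tetraoctylammonium bromide; AC50 from Hill fits.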
The nature of assay [3]: MultiTox-Fluor Cytotoxicity Assay - LYMP1-001 - Live Cells (AID 947).
The nature of assay [4]: Cell Viability - LYMP1-002 - Assay at 16 hr (AID 948). The method, boiled down: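 ATP luminescence (CellTiter-Glo) was measured after 16 hr compound exposure at 37 C of 2500 lymphoblastoid LYMP1-002 cells per well. Concentration-response curves were fitted with the Hill equation to give AC50.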
The nature of assay [5]: MultiTox-Fluor Cytotoxicity Assay - LYMP1-002 - Live Cells (AID 955). Summed up:
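Read-out is live-cell protease activity (cell-permeant GF-AFC substrate, fluorescence Ex/Em=405/510), where a decrease indicates acute toxicity. Human lymphoblastoid cells were treated 16 hours at 37 C in a concentration series, and AC50 values came from standard Hill modelling.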

A short description of assay [6]: MultiTox-Fluor Cytotoxicity Assay - LYMP1-003 - Dead Cells (AID 961). Further: nearly all actives have a fitted effect of over 70% in size. Summed up:
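LYMP1-003 human lymphoblastoid cells (2500/well) exposed to compound 16 h at 37 C in complete medium; dead-cell protease read with bis-AAF-R110 fluorescence (Ex/Em 485/520) after 60 min at room temperature. Normalized to DMSO and 15 uM tetraoctylammonium bromide; AC50 from Hill fit.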

The nature of assay [7]: MultiTox-Fluor Cytotoxicity Assay - LYMP1-003 - Live Cells (AID 962).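 Further: cytotoxic hits lower the live-cell protease signal.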 Summed up:
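qHTS, 1536-well; 2500 cells/well LYMP1-003; 5 hr 37 C settle; cpd 16 hr 37 C; MultiTox-Fluor reagent 60 min RT; live-cell protease fluor. 405/510; Hill-fit AC50; tetraoctylammonium bromide pos. ctrl.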

Assay [8] can be described thus: Cell Viability - LYMP1-003 - Assay at 24 hr (AID 963). The method, boiled down: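 Cells seeded at 2500/well, 5 hr at 37 C; compounds added; 24 hr at 37 C; CellTiter-Glo added, 30 min room temperature; luminescence read. Decrease in ATP taken as cytotoxicity, AC50 from Hill modelling.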
The nature of assay [9]: Confirmation and Secondary Assay for Modulators of Hemoglobin Beta Chain Splicing at IVS2 705 locus (AID 930).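 Further: HeLa cells stably expressing the EGFP-705 splicing reporter; GFP fluorescence per well restored by corrected splicing of the IVS2-705 intron in EGFP; series mostly up to about 46 µM.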 Summed up: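 Splice-correction reporter: EGFP cDNA split by beta-globin intron 2 bearing the 705 mutation, stably in HeLa. Compound incubation 2 days, 37C; fluorescent objects 5-250 µm summed per well.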
Assay [10] is described as follows: MultiTox-Fluor Cytotoxicity Assay - LYMP1-002 - Dead Cells (AID 960). Further: nearly all actives have a fitted effect of over 60% in size. Summed up: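 LYMP1-002 cells 2500/well; 5 hr 37 C pre-incubation; compound 16 hr 37 C; MultiTox-Fluor reagent 60 min RT; dead-cell fluor Ex/Em 485/520. Norm. to DMSO (0%) vs 15 uM tetraoctylammonium bromide (100%); Hill AC50.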
Assay [11] in a line: Cell Viability - LYMP1-003 - Assay at 40 hr (AID 964). Further: series mostly up to about 92 µM; nearly all actives have a fitted effect of over 60% in size. Summed up:
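Cells were seeded at 2500 per well and incubated 5 hr at 37 C. Compounds were added across a concentration series and left 40 hr at 37 C. CellTiter-Glo was added for 30 min at room temperature before luminescence reading.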

For assay [12], the target named is Muscarinic acetylcholine receptor M1 (Rattus norvegicus) (UniProt P08482). The assay is described as follows: qHTS Assay for Antagonists of Acetylcholine Muscarinic M1 Receptor: Measurement of IP-One Response (AID 944). Further: nearly all actives have a fitted effect of over 75% in size. The method, boiled down:
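M1-CHO (rat), 2000 cells/well, overnight recovery; cpd 10 min; carbachol EC80 (200 nM), 30 min, HEPES buffer + 50 mM LiCl pH 7.4; IP-One HTRF, Ex 337, Em 620/665 nm.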
On the technique in general: In qHTS, concentration-response curves come from the screen itself.

The target of assay [13] is Pyruvate kinase (Leishmania mexicana) (UniProt Q27686). In words: qHTS Validation Assay for Inhibitors of Leishmania Mexicana Pyruvate Kinase (AID 945). Further: potency means the concentration at half of the fitted maximal effect. The method, boiled down:
(§1)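 The enzyme is a highly purified E451W mutant of LmPYK used at 0.2 nM. It converts 0.5 mM PEP and 0.1 mM ADP over 1 h at room temperature; product ATP is quantified by luciferase luminescence relative to DMSO controls.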

Assay [14] has as its target Pyruvate kinase PKM (Homo sapiens) (UniProt P14618). The assay is described as follows: qHTS Assay for Activators of Human Muscle Pyruvate Kinase (AID 954; active means well fitted curve in the direction sought with a large enough effect, not every such curve was filed as active). Summed up:
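Purified human PKM2 (0.1 nM) with 0.5 mM PEP (Km) and 0.1 mM ADP in 50 mM imidazole pH 7.2, KCl, MgCl2, 1 h at room temperature; ATP formed read by coupled luciferase luminescence. Normalized to no-enzyme/110 uM thiadiazolimine inhibition; 0.3 nM enzyme column for activation.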

The target in assay [15] is Muscarinic acetylcholine receptor M1 (Rattus norvegicus) (UniProt P08482). The assay is described as follows: qHTS Assay for Antagonists of Acetylcholine Muscarinic M1 Receptor: Kinetic Measurement of Intracellular Calcium Response (AID 943). Further: nearly all actives have a fitted effect of over 75% in size. Further: potency means the concentration at half of the fitted maximal effect. The method, boiled down: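 Rat M1-CHO cells, 2000/well, overnight → Fluo-4 no-wash dye with probenecid, 1 h 37C → compound 10 min, room temp → basal read 6 s → carbachol EC80 (100 nM) → 4 min kinetic read; peak/basal.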
Muscarinic acetylcholine receptor M1 (Rattus norvegicus), sequence (P08482 whole entry, looked up): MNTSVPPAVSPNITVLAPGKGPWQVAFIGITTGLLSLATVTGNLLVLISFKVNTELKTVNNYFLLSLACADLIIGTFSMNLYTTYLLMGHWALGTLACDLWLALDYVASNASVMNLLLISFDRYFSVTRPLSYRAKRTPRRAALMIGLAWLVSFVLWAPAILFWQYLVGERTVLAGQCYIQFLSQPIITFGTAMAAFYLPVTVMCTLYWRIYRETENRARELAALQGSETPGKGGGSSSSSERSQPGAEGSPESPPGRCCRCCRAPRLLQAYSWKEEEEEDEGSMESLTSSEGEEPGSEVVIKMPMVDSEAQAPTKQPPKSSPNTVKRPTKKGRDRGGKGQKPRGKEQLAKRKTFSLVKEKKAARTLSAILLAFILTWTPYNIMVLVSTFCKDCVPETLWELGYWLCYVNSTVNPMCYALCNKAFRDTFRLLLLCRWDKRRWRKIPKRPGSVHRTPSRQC

The target in assay [16] is Pyruvate kinase PKM (Homo sapiens) (UniProt P14618). The assay is described as follows: qHTS Assay for Inhibitors of Human Muscle Pyruvate Kinase (AID 958). The method, boiled down:
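Enzyme was run at intermediate activity so both inhibitors and activators could be detected. ATP formed from ADP and PEP by 0.1 nM human PKM2 during a 1 h room-temperature incubation was quantified by coupled luciferase luminescence.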

Assay [17] concerns the target Pyruvate kinase (Leishmania mexicana) (UniProt Q27686). The assay is described as follows: qHTS Validation Assay for Activators of Leishmania Mexicana Pyruvate Kinase (AID 959). Summed up: as §1

Results filed as inconclusive are left out. The source made the active and inactive calls. Unless noted, the call rests on the fitted dose curve; in most records, active means well fitted curve in the direction sought with a large enough effect; inconclusive means small, poorly fitted or top-dose-only effect, or another doubt; inactive means no such curve, though single readings can be large; an effect the other way counts as inactive or inconclusive.

Pyruvate kinase PKM (Homo sapiens), sequence (P14618 whole entry, looked up): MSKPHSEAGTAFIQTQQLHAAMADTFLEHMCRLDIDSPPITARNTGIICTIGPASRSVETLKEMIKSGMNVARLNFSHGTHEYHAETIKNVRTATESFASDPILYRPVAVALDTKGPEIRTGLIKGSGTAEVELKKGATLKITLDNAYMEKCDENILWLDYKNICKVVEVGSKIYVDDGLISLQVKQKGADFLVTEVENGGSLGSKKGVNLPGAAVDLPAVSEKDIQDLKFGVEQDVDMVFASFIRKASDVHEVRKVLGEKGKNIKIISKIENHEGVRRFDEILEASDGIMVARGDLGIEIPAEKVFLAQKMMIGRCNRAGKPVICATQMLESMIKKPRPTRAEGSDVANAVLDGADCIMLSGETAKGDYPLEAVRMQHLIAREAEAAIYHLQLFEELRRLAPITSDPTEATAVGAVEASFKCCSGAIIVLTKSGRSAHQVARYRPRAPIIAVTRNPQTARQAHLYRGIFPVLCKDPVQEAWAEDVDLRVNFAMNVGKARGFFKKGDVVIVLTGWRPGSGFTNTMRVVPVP
Pyruvate kinase (Leishmania mexicana), sequence (Q27686 2-499 E452W): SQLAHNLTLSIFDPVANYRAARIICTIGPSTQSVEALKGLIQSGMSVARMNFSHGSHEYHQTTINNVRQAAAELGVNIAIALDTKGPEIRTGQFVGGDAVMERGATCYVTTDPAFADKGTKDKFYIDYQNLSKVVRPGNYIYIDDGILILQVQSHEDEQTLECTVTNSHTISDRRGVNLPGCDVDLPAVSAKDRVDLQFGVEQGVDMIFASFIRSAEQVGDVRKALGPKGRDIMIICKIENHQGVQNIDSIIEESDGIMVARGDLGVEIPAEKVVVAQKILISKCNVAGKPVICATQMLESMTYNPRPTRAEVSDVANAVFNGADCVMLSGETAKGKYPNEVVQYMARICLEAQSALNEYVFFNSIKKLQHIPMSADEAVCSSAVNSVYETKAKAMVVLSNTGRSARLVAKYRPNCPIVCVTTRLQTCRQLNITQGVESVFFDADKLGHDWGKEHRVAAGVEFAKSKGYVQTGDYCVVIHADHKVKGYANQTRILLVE

As to `Nc1ccc(O)c([N+](=O)[O-])c1`, the Potency entry in assay [1], in assay [2], in assay [3], in [4], in assay [5] and in assay [6] was “inactive” throughout. In addition, the Potency entry in assay [7] and in assay [8] was “inactive” throughout.

As for `O=C(O)c1ccccc1Nc1cccc(C(F)(F)F)c1`, the outcome in assay [9] was inactive.

Consider `CN(C)c1ccc(N=NS(=O)(=O)O)cc1`, for which the Potency entry in assay [1], in assay [2], in assay [3], in [4], in [5] and in [10] was “inactive” each time. Further, the Potency result in assay [6], in assay [7], in assay [8] and in assay [11] was “inactive” each time.

`NCCO`: the Potency result in [1], in assay [2], in assay [3], in assay [4], in [5] and in assay [10] was “inactive” in each case. The Potency entry in assay [6], in assay [7], in assay [8] and in assay [11] was “inactive” each time.

Regarding `Oc1c(Br)cc(Br)c2cccnc12`, the result in assay [9] was inactive.

Take `O=C(OCc1ccccc1)c1ccccc1`: in assay [9], the outcome was inactive.

Regarding `COc1cc(NC(C)CCCN)c2ncccc2c1` (stereo not drawn), in assay [9], the call was inactive.

Regarding `CC(C(=O)O)c1ccc(C(=O)c2cccs2)cc1` (stereo not drawn), the outcome in assay [9] was inactive.

On to `c1ccc2sc(SSc3nc4ccccc4s3)nc2c1`, for which the Potency result in assay [1], in [2], in [3], in [4], in assay [5] and in assay [10] was “inactive” throughout. For the same molecule, the Potency entry in [6], in assay [7], in [8] and in [11] was “inactive” throughout.

In the case of `NCCSSCCN`, the molecule was called inactive in assay [9] and in [14]. In addition, the Potency entry in [12] and in [13] was “inactive” each time.

`Ic1ccc(N2CCN(Cc3c[nH]c4ncccc34)CC2)cc1`: in assay [13], the Potency result was “inactive”. Further, the molecule was called inactive in assay [14].

For the molecule `NCCCS(=O)(=O)O`, the result in assay [9] and in [14] was inactive. In addition, the Potency entry in assay [15], in assay [12] and in assay [13] was “inactive” in each case.

In the case of `COc1ccccc1CNCCCCCCNCCCCCCCCNCCCCCCNCc1ccccc1OC`, the Potency result in [13] is “inactive”. For the same molecule, in assay [14], the result was inactive.

With `COc1ccccc1N1CCN(CCCCNS(=O)(=O)c2cccc3c(N(C)C)cccc23)CC1`, in assay [15], the Potency was 11.2 µM (active). Also, the Potency result in [13] is “inactive”. In addition, in assay [14], the molecule was classed as inactive.

For the molecule `Nc1cc(-c2ccncc2)c[nH]c1=O`, the molecule was classed as inactive in [9].

Regarding `Oc1cc2c(cc1O)CN(C(=S)NCCc1ccc(Cl)cc1)CCC2`, the Potency entry in assay [15], in [12], in assay [13] and in [16] was “inactive” each time.

For `CNCC[C@H](Oc1ccc(C(F)(F)F)cc1)c1ccccc1`, in assay [13], the Potency entry is “inactive”. Moreover, the molecule was classed as inactive in [14].

Take `Brc1c(Br)c(Br)c2n[nH]nc2c1Br`: the Potency entry in [15], in assay [12] and in [13] was “inactive” throughout. Besides, the result in [14] was inactive.

With `O=c1[nH]c2cc(Cl)c(Cl)cc2[nH]c1=O`, the molecule was called inactive in [9] and in assay [14]. The Potency result in [15], in assay [12] and in assay [13] was “inactive” in each case.

`CC1OC1P(=O)(O)O` (stereo not drawn): in assay [9], the molecule was called inactive.

Turning to `CN1C2CCC1CC(OC(=O)C(O)c1ccccc1)C2` (stereo not drawn), in assay [9], the molecule was called inactive.

For the molecule `O=C(O)c1cc([N+](=O)[O-])ccc1NCCCc1ccccc1`, the Potency entry in [15], in [12] and in assay [13] was “inactive” each time. The result in assay [14] was inactive.

As to `Cn1cc(C2=C(c3ccc(Cl)cc3Cl)C(=O)NC2=O)c2ccccc21`, the Potency result in assay [15], in assay [12] and in [13] was “inactive” each time. In assay [14], the outcome was inactive.

For `N=C(N)N`, the result in [9] was inactive.

On to `CC(N)C(=O)OC(C)(C)Cc1ccc(Cl)cc1` (stereo not drawn), for which the outcome in [9] was inactive.

Consider `CCCSc1ccc2nc(NC(=O)OC)[nH]c2c1`, for which the outcome in assay [9] was inactive.

With `COc1ccc(/C=C/C(=O)Nc2ccccc2C(=O)O)cc1OC`, the Potency entry in assay [12] and in [17] was “inactive” throughout. In addition, the Potency in [13] is 12.6 µM (active); in assay [16], 20 µM (active). Besides, the result in assay [14] was inactive.
